# Screening data (PubChem BioAssay)
# C diff growth: inhibitors of Clostridium difficile growth; Clostridium difficile clinical isolate growth, OD600, 24 h; active compounds read low; growth activity, negative = inhibition, % at 16 µg/mL (by protocol); hit rate 0.25% among 86,000; AID 1259249;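 active = mean growth activity at or below -80% and every replicate also at or below -80%; inconclusive = mean at or below -80% but some replicate above -80%; inactive = mean growth activity above -80%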
# Pf Dd2 growth: inhibitors of Plasmodium falciparum Dd2 growth. activity change, % at 10 µM. hit rate 2.3% among 94,000. P. falciparum Dd2 growth, SYBR Green, 72 h; active compounds read low; in the data active = activity change below about -80%; inconclusive = no clear call, values can overlap the other calls
# T cruzi growth-1: inhibitors of T. cruzi proliferation | T. cruzi beta-gal in NIH3T3, GalScreen luminescence, 90 h | inhibition, % at 8.34 µM | hit rate 5.9% among 77,000 | AID 624255;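 active = mean inhibition above about 93%, with at least 55% of replicates each passing it, limit read from the data, passing the limit was not always enough; inconclusive = only one of those two conditions holds; inactive = neither condition holds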
# T cruzi growth-2: inhibitors of T. cruzi proliferation. T. cruzi beta-gal in NIH3T3, GalScreen luminescence, 90 h. hit rate 72% among 5,600. shares compounds with T cruzi growth-1. AID 651739. inhibition, % at 8.35 µM;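 active = mean replicate inhibition above about 95% and at least 55% of replicates individually reaching it, limit read from the data; inconclusive = only one of the two criteria is met; inactive = neither criterion is met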
# T cruzi growth-3: Trypanosoma cruzi proliferation inhibition | inhibition, % at 2.09 µM | hit rate 21% among 5,600 | shares compounds with T cruzi growth-1 | AID 651740 | T. cruzi beta-gal in NIH3T3, GalScreen luminescence, 90 h;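 active = mean inhibition above about 95%, with at least 55% of replicates also reaching it, limit read from the data; inconclusive = meets just one of the two conditions; inactive = meets neither condition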
# 3T3 cytotox: kills mouse NIH/3T3 fibroblasts; shares compounds with T cruzi growth-1; NIH/3T3 viability, CellTiter-Glo ATP luminescence, 90 h; cytotoxicity (signal decrease), % at 8.35 µM; hit rate 14% among 5,600; AID 651742;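 active = mean signal decrease across replicates above about 35% based on untreated-well scatter, with enough replicates individually passing, limit read from the data; inconclusive = no rule stated though some were filed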
# 3T3 cytotox 2: NIH/3T3 (mouse) viability loss; shares compounds with T cruzi growth-1; NIH/3T3 viability, CellTiter-Glo ATP luminescence, 90 h; inhibition, % at 24.9 µM; hit rate 56% among 5,600;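 active = mean loss of cell viability signal at or above a set limit, and enough replicates individually reaching it; inconclusive = meets only the mean limit or only the replicate share; inactive = meets neither condition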
# Hits are given with their value; . = inactive; ? = inconclusive; / = no result shown; + = active, no number. In the library only some 6.7% were active in any assay of this set; here they are far more common.
SMILES,C diff growth,Pf Dd2 growth,T cruzi growth-1,T cruzi growth-2,T cruzi growth-3,3T3 cytotox,3T3 cytotox 2
CC(=O)N(C)C[C@@H]1Oc2ncc(C#Cc3ccccn3)cc2C(=O)N([C@@H](C)CO)C[C@H]1C,.,.,.,/,/,/,/
CNC[C@@H]1Oc2ccc(NC(=O)Cc3ccccc3)cc2C(=O)N([C@@H](C)CO)C[C@@H]1C,.,.,.,/,/,/,/
CCCC#Cc1ccc2c(c1)O[C@H](CN(C)Cc1ccccn1)[C@H](C)CN([C@@H](C)CO)S2(=O)=O,.,/,.,/,/,/,/
C[C@H](CO)N1C[C@H](C)[C@@H](CN(C)C(=O)Cc2ccccc2)Oc2cc(C#Cc3ccccc3F)ccc2S1(=O)=O,.,?,123.5,.,.,.,.
O=C(Nc1ccc2c(c1)[C@@H]1C[C@H](CC(=O)N3CCc4ccccc4C3)O[C@H](CO)[C@@H]1O2)C1CCC1,.,.,.,/,/,/,/
N#C[C@@H]1[C@@H](c2ccc(-c3ccc(F)cc3)cc2)[C@@H](CO)N1c1nc(-c2ccccc2)cs1,.,.,105,108,96,.,.
C[C@@H]1CN([C@@H](C)CO)C(=O)c2cccc(NC(=O)c3cnccn3)c2O[C@@H]1CN(C)Cc1ccc(Cl)c(Cl)c1,.,.,.,/,/,/,/
CO[C@H]1CN(C)C(=O)c2cc(NC(=O)c3ccccc3F)ccc2OC[C@@H](C)N(C(C)=O)C[C@H]1C,/,.,.,/,/,/,/
COc1cccc(S(=O)(=O)N(C)C[C@@H]2Oc3cc(C#CCC(C)C)ccc3S(=O)(=O)N([C@H](C)CO)C[C@@H]2C)c1,.,.,.,/,/,/,/
C[C@@H]1CCCCO[C@H](CN(C)C(=O)c2ccccc2)[C@@H](C)CN([C@H](C)CO)C(=O)c2cc(NC(=O)Nc3ccc(C(F)(F)F)cc3)ccc2O1,.,.,?,106,.,.,33
C[C@@H]1CCCCO[C@@H](CN(C)Cc2ccc(C(=O)O)cc2)[C@H](C)CN([C@H](C)CO)C(=O)c2cc(NC(=O)CCCN(C)C)ccc2O1,.,.,.,/,/,/,/
C[C@H]1CN([C@@H](C)CO)S(=O)(=O)c2ccc(C#CCC3CCCC3)cc2O[C@H]1CN(C)C(=O)CC1CC1,.,.,122,?,.,.,104
O=C(C[C@@H]1CC[C@@H]2[C@H](COC[C@@H](O)CN2Cc2cccc(C(F)(F)F)c2)O1)NCCc1ccncc1,.,.,.,/,/,/,/
COc1ccc(CN(C)C[C@@H]2Oc3ccc(NC(=O)NC(C)C)cc3CC(=O)N([C@H](C)CO)C[C@@H]2C)cc1,.,.,/,/,/,/,/
C[C@H]1CN([C@@H](C)CO)S(=O)(=O)c2ccc(-c3ccccc3)cc2O[C@@H]1CN(C)Cc1cccc(F)c1,.,.,119,.,108,?,103
CCCNC(=O)N[C@H]1C=C[C@H](CC(=O)NC2CCCCC2)O[C@H]1CO,/,.,.,/,/,/,/
Cc1ccc(-c2ccc3c(c2)O[C@@H](CN(C)C(=O)NC(C)C)[C@@H](C)CN([C@@H](C)CO)S3(=O)=O)cc1,.,.,.,/,/,/,/
C[C@@H]1CN([C@@H](C)CO)C(=O)c2cc(NS(=O)(=O)c3ccc(Cl)cc3)ccc2O[C@@H](C)CCCCO[C@@H]1CN(C)Cc1ccccc1,.,.,100,.,.,.,105
CCCNC(=O)N(C)C[C@H]1Oc2ncc(C#CC3CC3)cc2C(=O)N([C@H](C)CO)C[C@H]1C,/,.,.,/,/,/,/
C[C@@H]1CN([C@H](C)CO)S(=O)(=O)c2ccc(-c3ccc(F)cc3)cc2O[C@@H]1CN(C)C(=O)Nc1ccc(F)cc1,/,.,120.1,106.9,.,.,48.7
CN(C)CC(=O)N1[C@H](C(=O)NC2CCC2)[C@@H](CO)[C@@H]2Cn3c(ccc(-c4ccccc4)c3=O)[C@@H]21,.,/,+,.,.,.,.
